Source: PubChem
Sampled rows, rich in hits. Any-hit rate of the full collection: about 11%.
PNC assembly inh: perinucleolar compartment assembly inhibition; PC3M PTB-GFP, PNC prevalence imaging, 16 h; active compounds read low; activity change (PNC), negative = inhibition, % at 10 µM; actives 3.1% (n = 140,000);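 active = readout at or below -70, meaning at least 70% loss of cells showing the perinucleolar compartment, a nuclear body marking cancer cells; inconclusive = readout between -30 and a set limit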;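 also: plate controls were DMSO wells for no effect and camptothecin positive control wells for full effect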
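PC3M cells stably expressing PTB-GFP, 750–1000 cells/well, treated 16 h at 37 °C with compound (23 nl of library stock), in duplicate. After paraformaldehyde fixation and Hoechst stain, imaged at 20x; PNC prevalence scored by image analysis.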
HPGD block: inhibitors of human 15-hydroxyprostaglandin dehydrogenase (HPGD). P15428. purified HPGD, NADH fluorescence kinetic, PGE2 substrate. Potency, µM, without a hit: top-dose activity change, negative = inhibition, actives largely listed as inhibitors. actives 4.3% (n = 150,000). AID 894; active = well fitted inhibition curve with a large enough effect, not every such curve was filed as active; inconclusive = small, poorly fitted or top-dose-only effect, or another doubt; inactive = no such curve, though single readings can be large or run the other way; also: potency is read from the fitted curve at half-maximal effect
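20 nM HPGD preincubated 15 min at room temperature with compound in 50 mM Tris-HCl pH 8, 0.01% Tween 20. Started with 1 mM NAD+ and 30 uM prostaglandin E2; NADH fluorescence (360/450 nm) read 5 times over 30-s intervals, last minus first.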
IMPase inh: IMPase inhibition in cells. 120,000 tested, under 10 active. CHO-M1 cells, IP1 accumulation, HTRF TR-FRET ratio. inhibition (IP1 accumulation), % at 46.1 µM; active = well fitted curve in the direction sought with a large enough effect in the signal ratio, not every such curve was filed as active; inconclusive = small, poorly fitted or top-dose-only effect, or a change in a side signal; inactive = no such curve, though single readings can be large or run the other way; the % refers to the signal ratio;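 also: cells stimulated with carbachol in lithium chloride buffer; plate controls were DMSO basal wells for no effect and reference inhibitor wells for full effect; higher means more IMPase inhibition seen as more IP1 and lower FRET ratio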
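In this qHTS, compounds (final up to 46 uM) act on CHO-M1 cells that are then activated through the M1 receptor with carbachol, in pH 7.4 buffer containing 50 mM LiCl, for 30 min. IP1 accumulation is quantified by the IP-One immunoassay.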
IMPase Li cell: cell-permeable IMPase inhibitors with lithium potentiation. CHO-M1 cells, IP1 TR-FRET (IP-One), carbachol + lithium. AID 1457. actives 0.35% (n = 210,000). Potency, µM (titrated, usually from 59.4 µM), for the others: at the highest dose activity, negative = IMPase inhibition, actives largely listed as inhibitors;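 also: IP1 builds up when IMPase is blocked and the TR-FRET signal falls; potency is read from the fitted curve at half-maximal effect; plate controls were basal vehicle for no effect and high inhibitor control for full effect; nearly all actives have a fitted effect of over 50% in size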
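Test compounds were applied to CHO-M1 cells previously cultured for 16–30 h at 2000 per well. A small lithium amount accompanied them; after 30 min at 37C, IP1 was quantified by TR-FRET.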
ALOX12 inhib: 12-hLO (ALOX12) enzyme inhibition. P18054. purified 12-hLO, xylenol orange hydroperoxide absorbance. Potency, µM (top dose mostly 57.1 µM), without a hit: at the highest dose activity change, negative = inhibition, actives largely listed as inhibitors. actives 0.12% (n = 150,000). AID 1452; also: potency is read from the fitted curve at half-maximal effect; nearly all actives have a fitted effect of over 55% in size
Target sequence (P18054 whole entry, looked up): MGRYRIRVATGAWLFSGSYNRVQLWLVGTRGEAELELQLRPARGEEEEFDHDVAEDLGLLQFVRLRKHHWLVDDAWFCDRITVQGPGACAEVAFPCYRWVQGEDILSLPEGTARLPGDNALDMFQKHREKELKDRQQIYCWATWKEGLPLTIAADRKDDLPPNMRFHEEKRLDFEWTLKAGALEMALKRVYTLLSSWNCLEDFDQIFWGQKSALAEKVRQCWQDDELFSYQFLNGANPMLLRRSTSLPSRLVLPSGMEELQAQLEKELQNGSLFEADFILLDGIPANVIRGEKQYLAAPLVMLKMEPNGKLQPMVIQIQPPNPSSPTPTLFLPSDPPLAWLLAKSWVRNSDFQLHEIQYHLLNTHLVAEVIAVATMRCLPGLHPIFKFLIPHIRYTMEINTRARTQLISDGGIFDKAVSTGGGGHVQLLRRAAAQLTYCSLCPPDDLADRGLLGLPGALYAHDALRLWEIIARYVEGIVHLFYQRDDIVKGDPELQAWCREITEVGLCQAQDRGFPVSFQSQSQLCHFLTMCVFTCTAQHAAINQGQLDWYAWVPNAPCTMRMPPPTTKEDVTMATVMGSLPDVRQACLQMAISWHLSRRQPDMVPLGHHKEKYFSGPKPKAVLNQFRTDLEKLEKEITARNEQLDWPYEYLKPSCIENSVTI
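150 nM 12hLO, 25 mM Hepes pH 7.0 + 0.01% Triton X-100; cpd preinc 15 min RT; 40 uM arachidonic acid, 30 min RT; Fe-XO 30 min; A573/A405 ratio as read-out.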
ALDH1A1 block: blocks purified human ALDH1A1 activity; P00352; Purified ALDH1A1, NADH fluorescence, propionaldehyde substrate; Potency, µM (doses to about 75.3 µM), for the others: at the highest dose activity, negative = inhibition, usual class: inhibitors; actives 7.3% (n = 220,000); active = well fitted inhibition curve with a large enough effect, not every such curve was filed as active; inconclusive = small, poorly fitted or top-dose-only effect, or another doubt; inactive = no such curve, though single readings can be large or run the other way;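 also: potency is read from the fitted curve at half-maximal effect; plate controls were no enzyme wells and a reference inhibitor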
Numbers without * were called inactive; u = inconclusive; x = no result given; [ ] = dose if it differs, or a comment. Unless noted, calls follow the shape of the dose curve; as a rule, active = well fitted curve in the direction sought with a large enough effect; inconclusive = small, poorly fitted or top-dose-only effect, or another doubt; inactive = no such curve, though single readings can be large; an effect the other way counts as inactive or inconclusive. Unless noted, % is scaled to controls: 0 for no effect and ±100 for the full control effect.

SMILES | PNC assembly inh | HPGD block | IMPase inh | IMPase Li cell | ALOX12 inhib | ALDH1A1 block
CCOC(=O)c1ccc(NC2OC(=O)c3ccccc32)cc1 (stereo not given) | -94* | -3% | 2 | 3% | 2% | 5%
CC(C)C[C@@H](CC(=O)N[C@H](CC(=O)N[C@@H]1CCCC[C@H]1C(=O)N[C@H](CC(=O)N[C@@H](CCC(=O)O)CC(=O)O)Cc1c[nH]c2ccccc12)C(C)C)NC(=O)[C@@H]1CCCC[C@H]1N | x | -5% | x | 5% | -4% | -1%
N[C@@H]1C=CC=C(C(=O)O)C1 | x | x | 1 | x | -1% | x
CCOC(=O)c1ccccc1NC(=O)c1cccc([N+](=O)[O-])c1 | x | x | x | -1% | x | 2%
COc1cccc(Cn2c(=O)c(-c3ccccc3)nc3cnc(N(C)C)nc32)c1 | x | u | x | u | 0% | u
CCN(CC)S(=O)(=O)c1cccc(-c2n[nH]c(=S)n2/N=C/c2ccc(Br)cc2)c1 | -20 | 14µM* | x | -3% | -1% | -16%
Cc1ccccc1N(CC(=O)N/N=C/c1cc(Br)c(C)o1)S(C)(=O)=O | -25 | -9% | x | -1% | -1% | u
O=C(c1ccco1)N1CCN(C(=O)c2sccc2-c2ccccc2)CC1 | -100* | -15% | -7 | 6% | 0% | 13µM*
Cn1cc(Br)c(C(=O)NC2C3CC4CC(C3)CC2C4)n1 (stereo not given) | 273 | 16µM* | 0 | -1% | 1% | -1%
CNc1nc2c(c(=O)n(C)c(=O)n2C)n1CC(O)COc1ccc(OC)cc1 (stereo not given) | x | x | 6 | x | x | x
COc1ccc(C(=O)N2CCN(c3nnnn3-c3ccccc3)CC2)cc1OC | 11 | -1% | -2 | -3%[38.3 µM] | 1% | 16µM*
Cc1nc2cnc(N3CCOCC3)nc2n(C[C@H]2CCCO2)c1=O | x | x | x | -5% | x | u
Cc1cc(C)c(C)c(S(=O)(=O)NCCC(=O)O)c1C | x | -1% | x | x | -3% | 11%
CN(C)c1ccc(/C=[N+](\[O-])C2N(c3ccccc3)C(=S)SC2(C)C)cc1 (stereo not given) | -20 | -12% | x | 20% | -1% | 22µM*
O=C(CCCN1C(=O)c2ccccc2C1=O)Nc1ccccn1 | u | 2% | u | 0% | -1% | -3%
Cc1ccc(C2CC(c3ccccc3)=NN2C(=S)Nc2ccccc2)o1 (stereo not given) | -88* | 18µM* | -1 | -6%[38.3 µM] | u | 2µM*
Cc1oc(-c2nc3ccccc3n2C)cc1C(=O)c1ccccc1 | -13 | 35µM* | 9 | -5% | -2% | u
Cc1nn2cc(-c3ccc(Cl)cc3)cnc2c1Cl | x | x | x | -7% | x | -9%
COCC(C)n1c(-c2ccc3c(c2)NC(=O)CO3)csc1=Nc1ccc(OC(F)F)cc1 (stereo not given) | 15 | -23% | 15 | 64%[38.3 µM] | -16% | u
Cc1ccc(S(=O)(=O)N2CCN(CC(=O)NC3CCCc4ccccc43)CC2)c(C)c1 (stereo not given) | 13 | -8% | -3 | 33%[38.3 µM] | -21% | 13µM*
CC1CCN(C(=O)CNS(=O)(=O)c2ccc(Br)s2)CC1 | -24 | -23% | 2 | 44%[38.3 µM] | -11% | 8.9µM*
CCc1nnc(NC(=O)c2ccc(S(=O)(=O)N(CC)Cc3ccccc3)cc2)o1 | -20 | x | u | x | -25% | 18µM*
O=C(Cc1ccccc1)NC1CCN(Cc2ccccc2)CC1 | x | x | x | 4% | x | 13%
CCOCCCNC(=O)CN1C(=O)CSc2ccccc21 | 28 | -10% | x | -4% | -1% | 11%
COCC(C)NC(=O)c1ccc(N(C)C)cc1 (stereo not given) | -4 | 22µM* | 3 | -8%[38.3 µM] | 1% | 8.9µM*
SMILES | PNC assembly inh | HPGD block | IMPase inh | IMPase Li cell | ALOX12 inhib | ALDH1A1 block
Cc1cc([N+](=O)[O-])nn1CCCC(=O)Nc1sc2c(c1C(N)=O)CCC(C)C2 (stereo not given) | -13 | 16µM* | x | 2% | -1% | u
Nc1c(C(=O)Nc2nc3ccccc3s2)sc2nc(-c3cccs3)ccc12 | -28 | -29% | u | 11µM* | -9% | u
Cc1nnc(N/N=C/c2ccc(-c3ccc(Br)cc3)o2)n1N | x | x | x | -8% | x | 7.9µM*
CCC(C)Sc1nc2c(c(=O)[nH]c(=O)n2C)n1Cc1ccc(Cl)cc1 (stereo not given) | -17 | -7% | 6 | 21%[38.3 µM] | -9% | 8.9µM*
Cc1cc(C)cc(NC(=O)CCNS(=O)(=O)c2ccc3c(c2)oc(=O)n3C)c1 | -100* | -6% | -8 | 9% | -2% | 2%
CC(=O)N1CCC(=NNC(=O)CSc2cc(C)c(Br)cc2C)CC1 | u | 25µM* | -3 | -2% | 0% | u
CC(C)C(C)/C=C/C(C)C1CCC2C3=CCC4CC(=O)CC[C@@]4(C)C3CC[C@]21C (stereo not given in full) | x | -7% | x | 0% | -3% | -7%
COC(=O)/C(C#N)=C1/SC=C(C)N1c1ccccc1 | u | -17% | 6 | 21%[38.3 µM] | 7% | 11µM*
COc1cccc([C@@H]2Oc3ccc(OC)cc3C(=O)[C@H]2OC(=O)N[C@H]2CCCc3ccccc32)c1 | x | -28% | x | 17% | x | u
COCCN(C(=O)Cc1cccs1)C(C(=O)NCc1ccc(OC)cc1)c1ccc(C)cc1 (stereo not given) | 8 | -27% | -3[1.84 µM] | 43%[38.3 µM] | -4% | 2µM*
CC(NC(=O)c1cc(F)c(F)cc1Cl)c1ccncc1 (stereo not given) | x | x | x | -5% | x | 1%
COc1ncc2ncc(=O)n(C)c2n1 | x | -16% | x | -10% | -2% | -8%
O=C(O)/C(Cc1cn[nH]n1)=N\O | x | -6% | x | -8% | -4%[11.4 µM] | u
CNc1cc([N+](=O)[O-])ccc1N/C=C/C(=O)c1cccs1 | 51 | -17% | 1[0.0738 µM] | 1% | -9% | u
O=C(C1CC1c1ccccc1)N1CCN(c2cccc(Cl)c2)CC1 (stereo not given) | 12 | -7% | 14 | 14%[38.3 µM] | -18% | 20µM*
CS(=O)(=O)N(Cc1ccc(C(=O)NN=C2CCCC2)cc1)c1ccccc1 | -16 | -9% | x | -7% | 4% | 1.3µM*
Cc1cnc(NC(=O)CSc2nc3ccccc3c(=O)[nH]2)s1 | -12 | 16µM* | 2 | 3% | 4% | -5%
O=C(O)C(O)C(O)C(O)C(O)C(=O)O (stereo not given) | x | -16% | x | 6% | -4% | 1%
Cc1nc(NC(=O)COC(=O)C(NC(=O)c2ccco2)C(C)C)c(Cl)cc1Cl (stereo not given) | -6 | -11% | -9 | -1%[38.3 µM] | -11% | 25µM*
COc1cc(/C=C2/SC(=S)N(c3c(C)n(C)n(-c4ccccc4)c3=O)C2=O)ccc1O | x | x | x | 22% | x | -8%
CCOc1ncccc1C(=O)OCC(=O)c1ccc(F)cc1 | x | x | x | -1% | x | 5%
CNc1ncnc2c1ncn2[C@H]1C[C@H](OP(=O)(O)O)[C@@H](COP(=O)(O)O)O1 | x | -11% | x | 9% | x | 7%
CCOC(=O)CNC(=O)c1cc(C)oc1C | 0 | -12% | 10 | 24%[38.3 µM] | -5% | 0.063µM*
CCOC(=O)c1sc(NC(=S)NC(=O)c2ccccc2)c(C(=O)OCC)c1C | 36 | -11% | x | -18% | 0% | -6%
Cc1nc(N2CCN(c3ccccc3)CC2)c2c3c(sc2n1)CCC3 | 1 | -3% | 2 | 11%[38.3 µM] | -6% | 2%
CO[C@@H]1COC(=O)C/C=C\[C@@H](C)[C@H](OC)COC(=O)[C@H](COCc2ccccc2)NC(=O)C/C=C\[C@H]1C | x | x | x | x | x | -15%[13.5 µM]
COc1ccc(NC(=O)CN(c2ccccc2OC)S(C)(=O)=O)c(OC)c1 | x | x | 4 | x | x | x
